Source: PubChem
HT1080 IDH1KD tx: toxicity to HT-1080 IDH1 knockdown cells (counter line) | Potency, µM (titrated, usually from 46.1 µM), hits mostly cytotoxic | AID 686971 | 360,000 tested, 2% active | HT-1080 IDH1 knockdown viability, ATP luminescence, 48 h
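Using the IDH1-knockdown HT-1080 line run in the same batch and compound series as the NT line, viability after 48 h at 37 °C was determined by CellTiter-Glo luminescence and expressed as % activity.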
TDP1 cell noCPT: qHTS for Inhibitors of human tyrosyl-DNA phosphodiesterase 1 (TDP1): qHTS in cells in absence of CPT | DT40 Tdp1-/- hTDP1 cells, no CPT, ATP luminescence, 48 h | Potency, µM (doses to about 46.2 µM), most hits filed as inhibitors | 420,000 tested, 15% active | AID 686978, 2013; note: nearly all actives have a fitted effect of over 55% in size
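Growth kinetics read by CellTiter-Glo luminescence after ≥48 hr at 37 °C. Cells: DT40 Tdp1-/- stably carrying human TDP1, 400 per well, compound exposure in the absence of CPT (DMSO vehicle).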
IL1B secr inh: blocks inflammasome-driven IL-1 beta release; 360,000 tested, 4.7% active; AID 743279; activity change, % at 57.5 µM; THP-1 LPS/ATP IL-1B secretion, AlphaLISA, 16 h; hits give low values; in the data active = activity change below about -50%; inconclusive = mostly about -30% to -49%
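THP-1 cells pretreated 1 hr with compounds (up to 57.5 uM final), then stimulated with LPS (250 ng/mL final) plus ATP (1.25 mM final); secreted IL-1B measured by AlphaLISA after 16 hr, decreased signal indicating inhibition.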
HT1080-NT tox: kills 2HG-producing HT-1080-NT fibrosarcoma cells; HT-1080-NT fibrosarcoma viability, CellTiter-Glo ATP luminescence, 48 h; AID 686970; Potency, µM (highest dose often 46.1 µM), actives largely listed as cytotoxic; 360,000 tested, 1.6% active;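 note: NT is the 2HG producing partner of a matched IDH1 knockdown line; nearly all actives have a fitted effect of over 55% in size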
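Compounds were tested in concentration-response format on HT-1080-NT cells for 48 hours at 37 degrees C. Cell viability came from CellTiter-Glo luminescence; curves were classified by r2, response magnitude and activity.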
TDP1 cell CPT: growth inhibition of DT40 Tdp1-/-;hTDP1 cells with camptothecin (screen for TDP1 inhibitors); chicken DT40 Tdp1-/-;hTDP1 cells + 20 nM CPT, ATP luminescence, 48 h; Potency, µM (titrated, usually from 46.2 µM), actives largely listed as inhibitors; 420,000 tested, 12% active; note: nearly all actives have a fitted effect of over 55% in size
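Cell growth measured by CellTiter-Glo luminescence after a minimum 48 h, 37 C compound exposure with 20 nM CPT in Tdp1-knockout DT40 cells stably expressing hTDP1, seeded 400/well; qHTS titration format.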
Each line names hits and unclear results; the compound was inactive in the other large screens. Only some compounds are listed: those with a hit (about 19% of all), similar ones and a draw of the others. Unless noted, calls come from the whole dose curve; as a rule, active = well fitted curve in the direction sought with a large enough effect; inconclusive = small, poorly fitted or top-dose-only effect, or another doubt; inactive = no such curve, though single readings can be large; an effect the other way counts as inactive or inconclusive.

CCNC(=S)N(CCc1ccccc1C)Cc1cc2cc(OC)c(OC)cc2[nH]c1=O	none
COC(=O)c1cc(NC(=O)CN(c2cccc(OC)c2)S(=O)(=O)c2ccccc2)ccc1Cl	TDP1 cell noCPT 16µM, TDP1 cell CPT inconclusive
COC(=O)Cn1c(O)c(N=NC(=O)CNC(=O)c2ccncc2)c2ccccc21	none
CC(C)(C)c1ccc(C(=O)NCC(=O)N2CCC3(CC2)NCCc2[nH]cnc23)cc1	none
O=C(NCCN1CCCCC1)/C(=C/c1ccco1)NC(=O)c1ccccc1	HT1080-NT tox inconclusive
Clc1nc2ccccc2nc1-c1ccccc1	none
Cc1ccc2nc(-c3ccc(NS(=O)(=O)c4ccc(F)cc4)cc3)sc2c1	HT1080 IDH1KD tx inconclusive, TDP1 cell noCPT inconclusive, IL1B secr inh -103, HT1080-NT tox inconclusive, TDP1 cell CPT inconclusive
CCC(C)NCCOCCOc1ccc(Br)cc1 (stereo unspecified)	TDP1 cell noCPT 23µM, IL1B secr inh inconclusive, TDP1 cell CPT inconclusive
CCOC(=O)CC(=O)CSc1nc(-c2cccnc2)cc(C)c1C#N	none
COc1ccc(S(=O)(=O)N2CCCC2CNC(=O)C(=O)NCCc2ccccc2)cc1 (stereo unspecified)	HT1080 IDH1KD tx 18µM, TDP1 cell noCPT 7.3µM, HT1080-NT tox inconclusive, TDP1 cell CPT 7.3µM
C[C@H](NC(=O)c1ccco1)C(=O)Nc1nnc(SCc2ccccc2)s1	none
CCCCOc1ccc(NC2=NC3(CCCCC3)N=C(N)N2)cc1	HT1080 IDH1KD tx inconclusive, TDP1 cell noCPT 2.59µM, HT1080-NT tox inconclusive, TDP1 cell CPT 5.17µM
CCNC(=S)N=Nc1c(O)n(Cc2ccc(Cl)cc2)c2ccccc12	HT1080 IDH1KD tx inconclusive, TDP1 cell noCPT inconclusive, HT1080-NT tox inconclusive, TDP1 cell CPT 16.4µM
CCS(=O)(=O)c1ccc2oc(Nc3cc(C)cc(C)c3)nc2c1	TDP1 cell noCPT inconclusive, TDP1 cell CPT inconclusive
CCOC(=O)c1ccc(NC(=O)C2CCCO2)cc1 (stereo unspecified)	IL1B secr inh inconclusive
Cn1ccnc1C(=O)c1cccc(Br)c1	none
O=C(Nc1ccsc1C(=O)NC1CCCCC1)c1ccccc1	TDP1 cell noCPT 21µM, TDP1 cell CPT inconclusive
CC(C)Cn1nc(NC(=O)c2cccc(Cl)c2)c2cc3ccccc3nc21	TDP1 cell noCPT 8.2µM, TDP1 cell CPT 15µM (no result: HT1080 IDH1KD tx, IL1B secr inh, HT1080-NT tox)
Cc1nc2c(OCCOc3ccccc3)cccn2c1N(C)C(=O)CCC1CCCC1	TDP1 cell noCPT inconclusive, TDP1 cell CPT inconclusive
C/C(=N/NC(=O)CNS(=O)(=O)c1ccc(C)cc1)c1cccc([N+](=O)[O-])c1	none
Cc1nnsc1NC(=O)OCc1ccc(Cl)cc1Cl	TDP1 cell noCPT inconclusive
COC(=O)CCc1c(C)c(C(=O)c2cc(OC)c(OC)c(OC)c2)c2ccccn12	HT1080 IDH1KD tx inconclusive, TDP1 cell noCPT inconclusive, HT1080-NT tox inconclusive, TDP1 cell CPT inconclusive
COC(=O)c1ccc([C@H]2Nc3ccc(S(=O)(=O)Nc4ccc(C)cc4)cc3[C@H]3C=CC[C@H]32)cc1	TDP1 cell noCPT 15µM, TDP1 cell CPT 13µM (no result: HT1080 IDH1KD tx, IL1B secr inh, HT1080-NT tox)
CCOc1ccccc1NC(=S)NC(=O)CCCOc1ccc(Cl)cc1Cl	HT1080 IDH1KD tx inconclusive, TDP1 cell noCPT inconclusive, HT1080-NT tox 11.2µM
Cc1ccc(OCC(=O)O/N=C(\N)Cc2ccc(Cl)cc2)cc1	TDP1 cell noCPT 4.61µM, TDP1 cell CPT 6.51µM
O=C1CN(C(=O)c2c(F)cccc2F)C(c2ccccc2)c2cc(Br)ccc2N1 (stereo unspecified)	HT1080 IDH1KD tx inconclusive, TDP1 cell noCPT inconclusive, HT1080-NT tox inconclusive, TDP1 cell CPT inconclusive
O=C(/C=C/c1ccc(OCCCF)cc1)N1CCN(Cc2ccccc2)CC1	TDP1 cell noCPT inconclusive, IL1B secr inh -53
O=C1Nc2cc(C(=O)N3CCc4ccccc4C3)ccc2S/C1=C\c1ccccc1	none
CCc1ccc(C(O)c2ncc(-c3ccc(Cl)cc3)[nH]2)cc1 (stereo unspecified)	TDP1 cell noCPT inconclusive, TDP1 cell CPT inconclusive
CC(=O)N1CCc2cc(S(=O)(=O)CCC(=O)N3CCN(c4ccccc4F)CC3)ccc21	TDP1 cell CPT inconclusive
O=C(/C=C/c1ccc([N+](=O)[O-])cc1)N1CCN(Cc2ccccc2)CC1	TDP1 cell noCPT inconclusive, TDP1 cell CPT inconclusive
